From the supplement of paper PMC12340641
Whole data set: some 1,000 compounds, median “relative growth recovery (pomalidomide 10 uM = 100%, DMSO = 0%)” near -1.6, cut for the highest 2% near 21. This excerpt belongs to a sample that is enriched for the highest values.

Each molecule was assayed on HEK293FT dCK*-IKZF1 (assay: relative growth recovery (pomalidomide 10 uM = 100%, DMSO = 0%); higher = more growth rescue (IKZF1 fusion degradation)). Details: compound concentration: 5 uM; AraC concentration: 0.3 uM; overnight pretreatment + 4 days AraC.
Description: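 Growth recovery screen of the molecular-glue-like (Specs) library. HEK293FT cells expressing a dCK*-IKZF1 fusion (primary) or dCK* alone (counter) were pretreated overnight with compound at 5 uM, then given 0.3 uM AraC for 4 days. Hoechst nuclei were counted by imaging. Primary: normalised to pomalidomide (100%) and DMSO (0%), mean of 2 replicates. Counter: normalised to no-AraC (100%) and AraC+DMSO (0%), single replicate.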
In the case of `CCCCc1cnc(Nc2cccc(C3CCN(C(=O)[C@@H]4CCCCN4)CC3)n2)s1`, the relative growth recovery is reported as -11.4%. `O=C1CCC(N2C(=O)c3cccc(NC[C@H]4CC[C@H](C(=O)O)CC4)c3C2=O)C(=O)N1` (some centres not stated) gave a relative growth recovery of 50.3%. `O=C(Nc1ccc(S(=O)(=O)Nc2ncccn2)cc1)c1cccc(Br)c1` showed a relative growth recovery of -4.75%. With `Cc1cc(OCC(=O)Nc2ccc(S(=O)(=O)Nc3ncccn3)cc2)ccc1Cl` the relative growth recovery was -0.26%. For `Cc1csc(Nc2cccc(C3CN(C(=O)Cn4nc(C)ccc4=O)CCO3)n2)n1` (configuration not stated), the relative growth recovery was 1.32%. Work on `CCCOc1ccc(C(=O)Nc2ccc(S(=O)(=O)Nc3ncccn3)cc2)cc1` yielded a relative growth recovery of -3.33%. Work on `Cc1cnc(Nc2cccc(C3CN(C(=O)C4CC4c4ccc(Cl)cc4)CCO3)n2)s1` (configuration not stated) yielded a relative growth recovery of 28.4%. Work on `O=C(CCCOc1ccc(Cl)cc1)Nc1ccc(S(=O)(=O)Nc2ncccn2)cc1` yielded a relative growth recovery of 0.13%. Work on `Cc1csc(Nc2cccc(C3CN(C(=O)CCOc4ccccc4C)CCO3)n2)n1` (configuration not stated) yielded a relative growth recovery of 62.8%. Molecule `Cc1ccnc(NS(=O)(=O)c2ccc(NC(=O)C34CC5CC(CC(C5)C3)C4)cc2)n1` has a relative growth recovery of -6.07%. Work on `CCc1nccn1CC(=O)N1CCOC(c2cccc(Nc3ncc(C)s3)n2)C1` (configuration not stated) yielded a relative growth recovery of 0.35%. With `Cc1ccc(C(C)C)c(OCC(=O)Nc2ccc(S(=O)(=O)Nc3ccccn3)cc2)c1` the relative growth recovery was -1.57%. For `Cc1cnc(Nc2cccc(C3CCCN3C(=O)CCCc3ccc(F)cc3)n2)s1` (configuration not stated), the relative growth recovery was 0.955%. `CCCc1cnc(Nc2cccc(C3(CO)CCN(C(=O)C4CCCCC4)CC3)n2)s1` gave a relative growth recovery of -17%. For `COc1cc(NS(=O)(=O)c2ccc(NC(=O)COc3cccc(C)c3)cc2)nc(OC)n1`, the relative growth recovery was -18.6%. Molecule `Cc1cnc(Nc2cccc(C3CN(C(=O)CN(C(=O)CC(C)C)c4ccccc4)CCO3)n2)s1` (configuration not stated) has a relative growth recovery of 1.34%. Molecule `Cc1cnc(Nc2cccc(C3CCN(C(=O)C45CC6CC(CC(C6)C4)C5)CC3)n2)s1` has a relative growth recovery of 1.16%. Work on `COCCNC(=O)C1(c2cccc(Nc3ncc(C)s3)n2)CCN(C(=O)C2CCCCC2)CC1` yielded a relative growth recovery of -5.38%. Work on `Cc1nc(Nc2cccc(C3CCCN3C(=O)CCCN3C(=O)CNC3=O)n2)sc1C` (configuration not stated) yielded a relative growth recovery of 3.93%. `Cc1ccc(Nc2nc(C3CCCN3C(=O)/C=C/c3csc(C)n3)cs2)nc1` (configuration not stated) was tested, and the relative growth recovery was 0.31%. `Cc1nc2ccccn2c1CC(=O)N1CCOC(c2cccc(Nc3nccs3)n2)C1` (configuration not stated) was tested, and the relative growth recovery was 10.9%. For `Cc1cc(C)nc(NS(=O)(=O)c2ccc(NC(=O)c3ccc(Cl)cc3Cl)cc2)n1`, the relative growth recovery was -0.215%. `NCC(=O)N1CCC(c2cccc(Nc3ncc(Br)s3)n2)CC1` gave a relative growth recovery of -17.1%. Work on `Cc1cnc(Nc2cccc(C3CN(C(=O)CN(CCC(C)C)c4ccccc4)CCO3)n2)s1` (configuration not stated) yielded a relative growth recovery of -3.83%. `COc1ccc(-c2csc(Nc3ccc(S(=O)(=O)Nc4cc(OC)nc(OC)n4)cc3)n2)cc1` showed a relative growth recovery of -2.94%. `O=[N+]([O-])c1ccc(S(=O)(=O)Nc2ccc(Cl)cn2)cc1` was tested, and the relative growth recovery was -4.66%. `Cc1cnc(NC(=O)CN2CCC(c3cccc(Nc4ncc(C)s4)n3)CC2)s1` was tested, and the relative growth recovery was -13.8%. Work on `Cc1ccnc(NS(=O)(=O)c2ccc(NC(=O)c3cccs3)cc2)n1` yielded a relative growth recovery of 3.83%. `CCOc1ccccc1OCC(=O)Nc1ccc(S(=O)(=O)Nc2ccccn2)cc1` was tested, and the relative growth recovery was -1.77%. `Cc1nc(/C=C/C(=O)N2CCC(c3cc4ccccc4c(Nc4nccs4)n3)CC2)cs1` showed a relative growth recovery of -17.8%. Molecule `COc1cccc(CCC(=O)N2CCOC(c3cccc(Nc4ncc(C)s4)n3)C2)c1` (configuration not stated) has a relative growth recovery of 15.8%. In the case of `Cc1cnc(Nc2cccc(C3CCN(C(=O)C4(NC(=O)CC(C)(C)C)CCCCC4)CC3)n2)s1`, the relative growth recovery is reported as -16.1%. `Cc1ccc(Nc2nc(C3CCCN(CC(N)=O)C3)cs2)nc1` (configuration not stated) showed a relative growth recovery of -5.75%. Work on `COc1ccc(C(=O)Nc2ccc(S(=O)(=O)Nc3cc(OC)nc(OC)n3)cc2)c(OC)c1` yielded a relative growth recovery of 3.94%. `COc1ccc(Cl)c2c1[nH]c1nc(SCC(=O)Nc3ccc(F)cc3)nnc12` gave a relative growth recovery of -2.51%. In the case of `Cc1cc(C)nc(NS(=O)(=O)c2ccc(Nc3nc(-c4cccnc4)cs3)cc2)n1`, the relative growth recovery is reported as -1.15%. For `CCOCc1ccc(C(=O)N2CCC(c3cccc(Nc4ncc(C)s4)n3)CC2)cc1`, the relative growth recovery was 29.5%. Work on `COc1cc(NS(=O)(=O)c2ccc(NC(=O)c3ccccc3C)cc2)nc(OC)n1` yielded a relative growth recovery of -0.335%. For `CC(=O)N1CCC(c2cccc(Nc3ncc(C)s3)n2)CC1`, the relative growth recovery was -19%. `Cc1cnc(Nc2cccc(C3CN(C(=O)CCC4CCCCC4)CCO3)n2)s1` (configuration not stated) was tested, and the relative growth recovery was 7.2%. For `CS(=O)(=O)NCC(=O)N1CCC(c2cccc(Nc3ncc(-c4ccccc4)s3)n2)CC1`, the relative growth recovery was -20.5%. `Cc1cnc(Nc2cccc(C3CN(C(=O)C45CC6CC(CC(C6)C4)C5)CCO3)n2)s1` (configuration not stated) showed a relative growth recovery of -2.75%. In the case of `Cc1cnc(Nc2cccc(C3(C(=O)NCCO)CCN(C(=O)C4CCCCC4)CC3)n2)s1`, the relative growth recovery is reported as -5.96%. Molecule `CCC(C)(C)C(=O)Nc1ccc(S(=O)(=O)Nc2ncccn2)cc1` has a relative growth recovery of -5.08%. Work on `CCNc1nc(NCC)nc(NS(=O)(=O)c2ccc(N)cc2)n1` yielded a relative growth recovery of 3.4%. For `Cc1csc(Nc2cccc(C3CCN(CC(=O)NCc4ccccn4)CC3)n2)n1`, the relative growth recovery was -8.2%. Work on `Cn1nccc1/C=C/C(=O)N1CCCC1c1csc(Nc2ccccn2)n1` (configuration not stated) yielded a relative growth recovery of 2.75%. `Cc1cc(C)nc(NS(=O)(=O)c2ccc(NC(=S)NC(=O)/C=C/c3ccccc3)cc2)n1` gave a relative growth recovery of -1.71%. For `Cc1csc(Nc2cccc(C3CN(C(=O)CCc4nc(C)no4)CCO3)n2)n1` (configuration not stated), the relative growth recovery was 5.6%. `Cc1csc(Nc2cccc(C3CCCN3C(=O)Cc3ccc(F)cc3)n2)n1` (configuration not stated) showed a relative growth recovery of 3.22%. `Cc1ccc2[nH]c3nc(SCC(=O)Nc4ccc(F)cc4)nnc3c2c1` gave a relative growth recovery of -0.35%. In the case of `COc1ccc(CCC(=O)N2CCOC(c3cccc(Nc4ncc(C)s4)n3)C2)cc1` (configuration not stated), the relative growth recovery is reported as 15.7%. In the case of `CC(=O)Nc1cccc(Oc2ccc3c(c2)C(=O)N(c2ccc(OC(C)=O)cc2)C3=O)c1`, the relative growth recovery is reported as -2.76%. `COc1cc(NS(=O)(=O)c2ccc(NC(=O)/C=C/c3ccco3)cc2)nc(OC)n1` showed a relative growth recovery of 1.19%. `Cc1cc(NS(=O)(=O)c2ccc(NC(=O)COc3ccccc3Cl)cc2)nc(C)n1` gave a relative growth recovery of 3.46%. `Cc1cnc(Nc2cccc(C3(C(N)=O)CCN(C(=O)C4CCCCC4)CC3)n2)s1` gave a relative growth recovery of -18.2%. `CN(CCN1CCC(C(=O)O)CC1)c1cccc2c1C(=O)N(C1CCC(=O)NC1=O)C2=O` (configuration not stated) showed a relative growth recovery of 5.47%. Molecule `Cc1ccc(OCC(=O)Nc2ccc(S(=O)(=O)Nc3nc(C)cc(C)n3)cc2)cc1` has a relative growth recovery of -1.25%. Molecule `CC(C)Cc1nc2ccccc2n1CC(=O)N1CCC(Cc2cccc(Nc3nccs3)n2)CC1` has a relative growth recovery of -1.89%. In the case of `O=C(O)CN1CCN(c2cccc3c2C(=O)N(C2CCC(=O)NC2=O)C3=O)CC1` (configuration not stated), the relative growth recovery is reported as 0.995%. Molecule `Cc1ccc(S(=O)(=O)Nc2ccc(S(=O)(=O)Nc3ncccn3)cc2)cc1` has a relative growth recovery of -3.26%. `Cc1cnc(Nc2cccc(C3CCN(CC(=O)Nc4c(F)cccc4F)CC3)n2)s1` was tested, and the relative growth recovery was -13.4%. Work on `Cc1cnc(Nc2cccc(C3CCN(C(=O)c4cccnc4)CC3)n2)s1` yielded a relative growth recovery of -18.6%. For `Cc1csc(Nc2cccc(C3CN(CC(=O)NCc4ccccn4)CCO3)n2)n1` (configuration not stated), the relative growth recovery was 8.57%. With `Cc1csc(Nc2cccc(C3CCN(CC(=O)N4CCC(C(N)=O)CC4)CC3)n2)n1` the relative growth recovery was 5.36%. `Cc1cc(C)nc(NS(=O)(=O)c2ccc(NC(=O)c3oc4ccccc4c3C)cc2)n1` was tested, and the relative growth recovery was -2.64%. Molecule `O=S(=O)(Nc1ccc(S(=O)(=O)Nc2ncccn2)cc1)c1ccc(Cl)cc1` has a relative growth recovery of -4.2%. `CC(=O)Nc1ccc(-c2csc(Nc3ccc(Cl)cn3)n2)cc1` showed a relative growth recovery of -2.84%. With `Cc1csc(Nc2cccc(C3CCN(C(=O)c4cccnc4)CC3)n2)n1` the relative growth recovery was 8.94%. In the case of `CC(=O)Nc1ccc(S(=O)(=O)Nc2cc(C)nc(C)n2)cc1`, the relative growth recovery is reported as -1.14%. In the case of `COc1ccc2[nH]c3nc(SCC(=O)Nc4cc(Cl)ccc4OC)nnc3c2c1`, the relative growth recovery is reported as -18.5%. `COc1cc(NS(=O)(=O)c2ccc(NC(=O)c3ccc(Br)o3)cc2)nc(OC)n1` was tested, and the relative growth recovery was 2.29%. `COc1cc(NS(=O)(=O)c2ccc(NC(=O)CCl)cc2)nc(OC)n1` gave a relative growth recovery of -5.68%. `Cc1cc(C)nc(NS(=O)(=O)c2ccc(NC(=O)COc3ccc(Cl)cc3)cc2)n1` showed a relative growth recovery of 3.77%. For `Cc1ccnc(NS(=O)(=O)c2ccc(NC(=O)c3ccc(C)c(C)c3)cc2)n1`, the relative growth recovery was 1.75%. For `CC(=O)Nc1ccc(S(=O)(=O)N(C#N)c2nc(C)cc(C)n2)cc1`, the relative growth recovery was 4.26%. Molecule `O=C(CCn1ncc2c1CCCC2)N1CCOC(c2cccc(Nc3nccs3)n2)C1` (configuration not stated) has a relative growth recovery of 14.7%. `COc1ccc(C(=O)Nc2ccc(S(=O)(=O)Nc3ncccn3)cc2)c(OC)c1` was tested, and the relative growth recovery was -1.31%. `Cc1ccc(C)c(OCC(=O)Nc2ccc(S(=O)(=O)Nc3nc(C)cc(C)n3)cc2)c1` was tested, and the relative growth recovery was -2.19%. For `Cc1ccn2cc(C(=O)N3CCCC3c3cccc(Nc4nc(C)c(C)s4)n3)nc2c1` (configuration not stated), the relative growth recovery was 39.7%. `COCC(=O)N1CCOC(c2cccc(Nc3nc(C)cs3)n2)C1` (configuration not stated) was tested, and the relative growth recovery was 2.9%. `Cc1cnc(Nc2cccc(C3CCN(C(=O)c4cccc5cccnc45)CC3)n2)s1` gave a relative growth recovery of -2%. With `CC(=O)Nc1ccc(-c2csc(Nc3cccc(C)n3)n2)cc1` the relative growth recovery was 0.905%. For `O=C(CSc1nc2cc(Cl)ccc2[nH]1)Nc1ncccn1`, the relative growth recovery was -1.69%. Work on `Cn1cc(/C=C/C(=O)N2CCC(c3cc4ccccc4c(Nc4nccs4)n3)CC2)cn1` yielded a relative growth recovery of -18.7%. With `COc1ccc(NS(=O)(=O)c2ccc(N)cc2)nn1` the relative growth recovery was 3.75%. In the case of `O=C1CCC(N2C(=O)c3ccc(N4CCC(C(=O)O)CC4)cc3C2=O)C(=O)N1` (configuration not stated), the relative growth recovery is reported as 1.72%. With `CCc1ccccc1OCC(=O)Nc1ccc(S(=O)(=O)Nc2nc(C)cc(C)n2)cc1` the relative growth recovery was -4.88%. Molecule `Cc1nc(Nc2cccc(C3CCN(C(=O)CCc4c(C)n[nH]c4C)CC3)n2)sc1C` has a relative growth recovery of 26%. Work on `O=C1CCC(N2C(=O)c3cc(F)c(N4CCC(Cn5cc(C(=O)O)cn5)CC4)cc3C2=O)C(=O)N1` (configuration not stated) yielded a relative growth recovery of -2%. `CCCCCOC(=O)c1ccc(N2C(=O)c3ccc(Oc4ccc(N)cc4)cc3C2=O)cc1` gave a relative growth recovery of 1.57%. Work on `Cc1csc(Nc2cccc(C3CCCN3C(=O)c3ccc4c(c3)CCCN4C)n2)n1` (configuration not stated) yielded a relative growth recovery of 7.5%. Work on `CC(C)(C)C(=O)NC1(C(=O)N2CCC(c3cccc(Nc4ncc(Cl)s4)n3)CC2)CCCCC1` yielded a relative growth recovery of -18.6%. In the case of `Cc1nc(Nc2cccc(C3CCCN3C(=O)COc3ccc(F)cc3)n2)sc1C` (configuration not stated), the relative growth recovery is reported as 14.4%. For `CC(=O)Nc1ccc(-c2csc(Nc3ccccn3)n2)cc1`, the relative growth recovery was 2.7%. `Cc1ccnc(NS(=O)(=O)c2ccc(NC(=O)c3ccc(Cl)cc3[N+](=O)[O-])cc2)n1` gave a relative growth recovery of -0.255%. `Cc1cc(C)c(S(=O)(=O)Nc2ccc(S(=O)(=O)Nc3ncccn3)cc2)c(C)c1` was tested, and the relative growth recovery was 6.84%.
